# Source: PubChem BioAssay (NCATS)
# Where “and” joins values, the source holds several entries; their conditions need not be identical. Equal values may be shown once. Results filed as inconclusive are left out. Where a call stands in place of a potency, no number is given. Unmarked numbers belong to inactive results. Calls of active or inactive are those of the source. Calls follow the shape of the dose curve; as a rule, active = well fitted curve in the direction sought with a large enough effect; inconclusive = small, poorly fitted or top-dose-only effect, or another doubt; inactive = no such curve, though single readings can be large; an effect the other way counts as inactive or inconclusive.
# How the values were obtained:
# [1] = molecular target: Cytochrome P450 3A7 (Homo sapiens) (UniProt P24462); assay: Cytochrome P450 family 3 subfamily A member 7 (CYP3A7) small molecule antagonists: luciferase biochemical qHTS assay (AID 1963596); also: nearly all actives have a fitted effect of over 40% in size
# How it was run: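 Luminescence from luciferin released by CYP3A7 from a proluciferin substrate, read 20 min after detection reagent. Compound and enzyme-substrate mix sat 10 min before NADPH regeneration solution; reaction ran 1 h at room temperature.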
# [2] = Cellular viability qHTS for adrenocortical cancer (ACC) cell line SW-13 (AID 1963989); conditions: SW-13 ACC cells viability, CellTiter-Glo, 48 h; activity (max response): hits give low values;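 also: cells grown in serum-free medium with ITS supplement; nearly all actives have a fitted effect of over 65% in size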
# How it was run: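 SW-13 cells in ITS-supplemented serum-free DMEM were plated overnight, then exposed for 48 h at 37C to compound titrations (up to 46 uM final). Viability was read by CellTiter-Glo luminescence; four-parameter logistic fits gave IC50 and efficacy.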
# [3] = Cellular viability qHTS for adrenocortical cancer (ACC) cell line NCI-H295R (AID 1963990); also: nearly all actives have a fitted effect of over 60% in size; also: potency is read from the fitted curve at half-maximal effect
# How it was run: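 Luminescent ATP read-out (CellTiter-Glo, 20 min RT) after 48 h drug exposure of NCI-H295R cells; a titration up to 46 uM final. Data normalized to doxorubicin (100% inhibition) and DMSO (0%); 4-parameter fit gives IC50, max response.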
# [4] = Viability qHTS for spleen associated tyrosine kinase inhibitor (SYKi) naive MV4-11 cells (AID 1963823); also: nearly all actives have a fitted effect of over 40% in size; also: potency is read from the fitted curve at half-maximal effect
# How it was run: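 CellTiter-Glo luminescence, 10 min room-temperature incubation, gave viability. Cells: naive MV4-11 (500/well), treated 72 hr at 37 C, 5% CO2.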
# Sequence of Cytochrome P450 3A7 (Homo sapiens) (P24462 whole entry, looked up): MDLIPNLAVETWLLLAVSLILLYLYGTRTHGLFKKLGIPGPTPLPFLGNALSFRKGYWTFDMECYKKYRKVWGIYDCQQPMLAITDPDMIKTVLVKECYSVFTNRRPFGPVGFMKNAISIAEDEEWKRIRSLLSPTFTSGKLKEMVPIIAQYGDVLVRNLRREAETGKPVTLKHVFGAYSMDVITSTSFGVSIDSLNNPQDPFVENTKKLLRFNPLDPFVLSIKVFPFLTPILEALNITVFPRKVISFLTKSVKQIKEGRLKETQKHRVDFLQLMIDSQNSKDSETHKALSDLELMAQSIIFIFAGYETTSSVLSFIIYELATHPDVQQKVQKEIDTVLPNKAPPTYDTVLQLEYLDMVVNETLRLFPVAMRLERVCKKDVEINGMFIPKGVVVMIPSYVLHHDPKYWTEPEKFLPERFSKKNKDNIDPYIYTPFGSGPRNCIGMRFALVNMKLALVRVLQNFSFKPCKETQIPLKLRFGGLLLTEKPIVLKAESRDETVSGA
smiles,measurement,setting,value
CC(C)(C)c1ccc(C(=O)CCCCl)cc1,Potency,[1],inactive
same,activity (max response),[2],6.38%
same,Potency,[3],inactive
O=C(O)[C@@H]1CSCN1,Potency,[1],inactive
same,activity (max response),[2],-7.21%
same,Potency,[3],inactive
CCCCCCCCCCCCCCCC(=O)OC(C)C,Potency,[1],inactive
same,activity (max response),[2],6.75%
same,Potency,[3],inactive
N=C(N)N,Potency,[1],inactive
same,activity (max response),[2],4.4%
same,Potency,[3],inactive
CN(C)C(=O)Nc1ccc(Cl)c(Cl)c1,Potency,[1],inactive
same,activity (max response),[2],-2.09%
same,Potency,[3],inactive
CC[N+](C)(CC)CCOC(=O)C1c2ccccc2Oc2ccccc21,Potency,[1],inactive
same,activity (max response),[2],-11.3%
same,Potency,[3],inactive
O=C(O)c1cn(C2CC2)c2cc(Cl)c(F)cc2c1=O,Potency,[1],inactive
same,activity (max response),[2],13.4%
same,Potency,[3],inactive
Nc1ccn([C@@H]2O[C@H](CO)[C@@H](O)C2(F)F)c(=O)n1,Potency,[1],inactive
same,activity (max response),[2],-35% and -42.2%
same,Potency,[3],2.06 µM (active) and 794 nM (active)
CN/C(=C\[N+](=O)[O-])NCCSCc1csc(CN(C)C)n1,Potency,[1],inactive
same,activity (max response),[2],7.35%
same,Potency,[3],inactive
CC(N)CCCC(C)(C)O (stereo not drawn),Potency,[1],inactive
same,activity (max response),[2],18.8%
same,Potency,[3],inactive
CC1(C)S[C@@H]2[C@H](NC(=O)C(c3ccccc3)S(=O)(=O)O)C(=O)N2[C@H]1C(=O)O (stereo partly drawn),Potency,[1],inactive
same,activity (max response),[2],8.35%
same,Potency,[3],inactive
NC(=O)CC[C@@H]1NC(=O)[C@H](Cc2ccccc2)NC(=O)[C@H](Cc2ccc(O)cc2)NC(=O)CCSSC[C@@H](C(=O)N2CCC[C@H]2C(=O)N[C@@H](CCCN=C(N)N)C(=O)NCC(N)=O)NC(=O)[C@H](CC(N)=O)NC1=O,Potency,[1],inactive
same,activity (max response),[2],-1.25%
same,Potency,[3],inactive
CCN(CC)CC(=O)Nc1c(C)cccc1C,Potency,[1],inactive
same,activity (max response),[2],2.91%
same,Potency,[3],inactive
OCC(O)CS (stereo not drawn),Potency,[1],inactive
same,activity (max response),[2],8.13%
same,Potency,[3],inactive
NC(=O)c1cnc(NCCc2ccc(O)c(Cl)c2)nc1NCc1ccccc1,Potency,[4],0.0231 µM (active)
C[C@]12CCC[C@](C)(C(=O)O)C1[C@@H](O)[C@@H](O)C13CC(CCC12)C(CO)(O[C@@H]1O[C@H](CO)[C@@H](O)[C@H](O)[C@H]1O)C3 (stereo partly drawn),Potency,[4],inactive
CC[C@@H](C)[C@H]1C(=O)O[C@H](C(C)C)C(=O)N(C)[C@@H](C(C)C)C(=O)O[C@H](C(C)C)C(=O)N(C)[C@@H](C(C)C)C(=O)O[C@H](CC(C)C)C(=O)N1C,Potency,[4],1.53 µM (active)
C[C@H]1CC(=O)C2=C(C1)C(O)C(O)[C@@]1(O)[C@H]2C(=O)c2cccc(O)c2[C@@H]1O (stereo partly drawn),Potency,[4],inactive
CC1(C)CC[C@]2(C(=O)O[C@@H]3O[C@H](CO)[C@@H](O)[C@H](O)[C@H]3O)[C@H](O)C[C@]3(C)C(=CCC4[C@@]5(C)CC[C@H](O[C@@H]6OC[C@@H](O)[C@H](O)[C@H]6O)[C@@](C)(C(=O)O)C5CC[C@]43C)[C@@H]2C1 (stereo partly drawn),Potency,[4],inactive
CC(C)n1nc(-c2ccc(NC(=O)Nc3cccc(C(F)(F)F)c3)cc2)c2c(N)ncnc21,Potency,[4],inactive
C[C@@H]1C(=O)O[C@H]2C[C@]34[C@H]5C[C@@H](C(C)(C)C)[C@]36[C@@H](OC(=O)[C@H]6O)O[C@]4(C(=O)O5)[C@]21O,Potency,[4],inactive
Cc1onc(-c2c(F)cccc2Cl)c1C(=O)N[C@@H]1C(=O)N2[C@@H]1SC(C)(C)[C@@H]2C(=O)O,Potency,[4],inactive
C=C1C(O)CC2C(C(=O)O)=COC(O[C@@H]3O[C@H](COC(=O)c4ccc(O)cc4)[C@@H](O)[C@H](O)[C@H]3O)C12 (stereo partly drawn),Potency,[4],inactive
CC(C)S(=O)(=O)N[C@H]1CCOC[C@@H]1c1ccc(-c2ccc(C#N)s2)cc1,Potency,[4],inactive
CN1C2CCC1CC(OC(=O)[C@H](CO)c1ccccc1)C2 (stereo partly drawn),Potency,[4],0.651 µM (active)
C[C@@H]1O[C@@H](O[C@H]2[C@H](O[C@H]3CC[C@@]4(C)C(CC[C@]5(C)C4CC=C4[C@@H]6CC(C)(C)CC[C@]6(C(=O)O[C@@H]6OC[C@H](O)[C@H](O)[C@H]6O[C@@H]6O[C@@H](C)[C@H](O[C@@H]7O[C@H](CO)[C@@H](O)[C@H](O)[C@H]7O)[C@H](O)[C@H]6O)[C@H](O)C[C@]45C)C3(C)C)O[C@H](CO)[C@@H](O[C@@H]3OC[C@@H](O)[C@H](O)[C@H]3O)[C@@H]2O)[C@H](O)[C@H](O)[C@H]1O (stereo partly drawn),viability (% of control),[4],79.8% [at 9.25 µM]
CS(=O)(=O)c1ccc([C@@H](CC2CCCC2)C(=O)Nc2cnccn2)cc1Cl,Potency,[4],31.6 µM (active)
C[C@H]1[C@H](C)CC[C@]2(C(=O)O)CC[C@]3(C(=O)O)C(=CCC4[C@@]5(C)CC[C@H](O[C@@H]6O[C@H](C)[C@@H](O)[C@H](O)[C@H]6O)C(C)(C)C5CC[C@]43C)[C@H]12 (stereo partly drawn),Potency,[4],inactive
C[C@@H]1O[C@@H](O[C@H]2[C@H](OC(=O)[C@]34CCC(C)(C)C[C@H]3C3=CCC5[C@@]6(C)C[C@H](O)[C@H](O[C@@H]7O[C@H](CO)[C@@H](O)[C@H](O)[C@H]7O)[C@@](C)(CO)C6[C@H](O)C[C@@]5(C)[C@]3(C)C[C@H]4O)OC[C@H](O)[C@@H]2O)[C@H](O)[C@H](O)[C@H]1O[C@@H]1OC[C@@H](O)[C@H](O[C@H]2OC[C@](O)(CO)[C@H]2O)[C@H]1O (stereo partly drawn),viability (% of control),[4],84.5% [at 9.25 µM]
C/C=C1\[C@H](O[C@@H]2O[C@H](CO)[C@@H](O)[C@H](O)[C@H]2O)OC=C(C(=O)O)[C@H]1CC(=O)OCCc1ccc(O)cc1,Potency,[4],inactive
NS(=O)(=O)c1ccc(N2CCN(CC[C@@H]3OCCc4ccccc43)CC2)cc1,Potency,[4],11.6 µM (active)
C=C(COC(=O)CC(C)C)C1Cc2cc(C(C)=O)ccc2O1 (stereo not drawn),Potency,[4],inactive
CC/C=C/CC1=C(CCCCCCCC(=O)O)CCC1=O,Potency,[4],inactive
O=C(O)c1c[nH]c2c(ccc3ccccc32)c1=O,Potency,[4],23.1 µM (active)
CC(=O)OCC1OC(O[C@H]2CC[C@]34C[C@]35CC(O)[C@]3(C)[C@@H]([C@H](C)CC/C=C(\C)C(=O)O)C(O)C[C@@]3(C)C5CC[C@H]4C2(C)C)C(O)C(O)C1OC1OCC(O)C(O)C1O (stereo partly drawn),viability (% of control),[4],62.3% [at 9.25 µM]
Cc1cc(-c2nc(-c3ccc(OC(F)(F)F)cc3)no2)nn1Cc1ccnc(N2CCN(C3CC3)CC2)c1,Potency,[4],inactive
CC[C@H](CO)Nc1nc(NCc2ccc(-c3ccccn3)cc2)c2ncn(C(C)C)c2n1,Potency,[4],0.13 µM (active)
CC[C@]1(O)CC2CN(CCc3c([nH]c4ccccc34)[C@@](C(=O)OC)(c3cc4c(cc3OC)N(C=O)[C@H]3[C@@](O)(C(=O)OC)[C@H](OC(C)=O)[C@]5(CC)C=CCN6CC[C@]43[C@@H]65)C2)C1 (stereo partly drawn),Potency,[4],0.0805 µM (active)
O=C1[C@H](O[C@@H]2O[C@H](CO)[C@@H](O)[C@H](O)[C@H]2O)Oc2ccccc2N1O,Potency,[4],inactive
CC(C)=CCCC1(C)/C=C/C(OC(=O)C=C(C)C)C(C)(O)/C=C/C(=O)/C(CO)=C\C1 (stereo not drawn),Potency,[4],1.59 µM (active)
